Each structure is given as a SMILES string. About 3,300 (1.1%) of roughly 310,000 compounds were called active. This is one part of a sample in which actives are shown more often than they occur.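 Rule for the calls: active = B-score under library mean minus 3 SD, initial fluorescence not abnormally high, positive integrated signal ratio; inactive = the rest.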

For this experiment, the target named is Short transient receptor potential channel 6 (Mus musculus) (UniProt Q61143). The experiment is described as follows: mouse TRPC6 channel inhibitors, primary screen, cell-based, HEK293, membrane potential dye (AID 2553).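 For B-score: B-score derived from integrated fluorescence ratio over the kinetic read; more negative B-score means stronger inhibition of depolarization.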 To be noted: ACh-evoked depolarization, at 10 µM; hits give low values.
Chain of Short transient receptor potential channel 6 (Mus musculus) (Q61143 whole entry, looked up): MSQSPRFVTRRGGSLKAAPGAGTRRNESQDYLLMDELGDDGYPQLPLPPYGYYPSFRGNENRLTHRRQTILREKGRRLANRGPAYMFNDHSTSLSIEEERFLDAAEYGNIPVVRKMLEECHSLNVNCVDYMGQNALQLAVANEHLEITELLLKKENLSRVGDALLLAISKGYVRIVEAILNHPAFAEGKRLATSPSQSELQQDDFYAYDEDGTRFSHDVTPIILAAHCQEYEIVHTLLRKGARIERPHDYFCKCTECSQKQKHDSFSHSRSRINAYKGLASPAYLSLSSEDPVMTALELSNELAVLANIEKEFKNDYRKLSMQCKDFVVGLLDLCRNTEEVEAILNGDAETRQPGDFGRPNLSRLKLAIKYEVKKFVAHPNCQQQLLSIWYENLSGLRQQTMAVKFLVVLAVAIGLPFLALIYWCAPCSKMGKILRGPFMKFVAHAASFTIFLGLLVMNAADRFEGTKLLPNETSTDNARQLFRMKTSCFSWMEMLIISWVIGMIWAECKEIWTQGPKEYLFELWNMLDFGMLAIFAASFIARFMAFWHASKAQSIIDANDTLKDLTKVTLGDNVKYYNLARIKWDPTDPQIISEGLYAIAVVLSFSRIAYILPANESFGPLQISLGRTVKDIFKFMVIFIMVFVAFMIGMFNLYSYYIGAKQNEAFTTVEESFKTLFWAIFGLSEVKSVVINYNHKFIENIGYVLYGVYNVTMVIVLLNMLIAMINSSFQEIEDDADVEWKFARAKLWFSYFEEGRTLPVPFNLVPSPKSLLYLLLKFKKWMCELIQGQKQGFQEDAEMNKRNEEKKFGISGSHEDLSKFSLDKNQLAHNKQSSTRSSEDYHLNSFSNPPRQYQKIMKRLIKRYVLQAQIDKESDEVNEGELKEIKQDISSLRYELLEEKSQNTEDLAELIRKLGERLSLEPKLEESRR
Consider `CC1=C[C@H]2Cc3cc(C)cc(C)c3S(=O)(=O)[C@@H]2C=C1`, for which the B-score entry is “inactive”.

Take `CC(C)C(c1nnnn1C1CCCCC1)N1CCN(C(=O)c2ccco2)CC1` (stereo not drawn): the B-score result is “inactive”.

As for `CCn1cc(C(=O)OCC(=O)Nc2cccc(C)c2)c(=O)c2ccc(C)nc21`, the B-score result was “inactive”.

As to `Cc1nc(SCc2ccc(F)cc2)c([N+](=O)[O-])[nH]1`, the B-score result is “inactive”.

In the case of `CS(=O)(=O)N(CC(O)Cn1c2ccccc2c2ccccc21)c1cccc2ccccc12` (stereo not drawn), the B-score result is “inactive”.

Turning to `COc1ccc(CCN2C(=O)CC(N3CCC(C(N)=O)CC3)C2=O)cc1OC` (stereo not drawn), the B-score result was “inactive”.

Turning to `CC(C)c1ccc(OCC(O)CN2CCN(c3ccccn3)CC2)cc1` (stereo not drawn), the B-score entry is “inactive”.

As to `CCOC(=O)c1sc2nc(CSc3ccccc3)[nH]c(=O)c2c1C`, the B-score entry is “inactive”.

Consider `Cn1c(=O)cc(OCCCC(=O)N2CCN(Cc3ccc4c(c3)OCO4)CC2)c2ccccc21`, for which the B-score entry was “inactive”.

For `CC(=O)c1ccc(N2Cc3ccccc3C2)cc1`, the B-score entry is “inactive”.

Take `COc1ccc(CCn2c(=N)c(C(=O)NCC3CCCO3)cc3c(=O)n4cccc(C)c4nc32)cc1OC` (stereo not drawn): the B-score entry is “inactive”.

`CCN1C(=S)N[C@@H](CCc2ccccc2)[C@H](C(=O)OC)[C@H]1C`: the B-score result is “inactive”.

As to `Cc1ccccc1CSc1nnc(CCCCCNC(=O)OC(C)(C)C)o1`, the B-score entry is “inactive”.

Regarding `COCC(=O)Nc1cc(C(=O)OC)cc(C(=O)OC)c1`, the B-score entry was “inactive”.

As to `Cc1c(CCO)sc[n+]1CC(=O)OC12CC3CC(CC(C3)C1)C2`, the B-score result was “inactive”.

For `O=C(NCCCn1ccnc1)C(=O)NCC1OCCN1S(=O)(=O)c1cc(F)ccc1F` (stereo not drawn), the B-score entry was “inactive”.

Regarding `CN(Cc1cccc2ncccc12)C(=O)CC1C(=O)NCCN1Cc1ccc(F)cc1` (stereo not drawn), the B-score entry was “inactive”.

As for `CSc1nnc(-c2ccc(C(F)(F)F)cn2)o1`, the B-score result is “inactive”.

For `CCCCCCCCCCOC(=O)C[N+](C)(C)CC1CCCCC1O` (stereo not drawn), the B-score is -9.01 (active).

`CCC(=O)NC(Nc1nc2ccc(C)cc2s1)(C(=O)OC)C(F)(F)F` (stereo not drawn): the B-score entry was “inactive”.

Turning to `COC(=O)c1sccc1-n1cccc1C(=O)C(=O)N1CCCCC1`, the B-score result was “inactive”.

For the molecule `CCCc1cc(=S)n2c([nH]c3ccccc32)c1C#N`, the B-score is -12.9 (active).

For the molecule `COc1ccc(NC(=O)CN(C)C(=O)c2ccc(NC3CC3)c([N+](=O)[O-])c2)cc1`, the B-score entry is “inactive”.

As for `C/C(=N\Nc1ncc(Cl)cc1Cl)c1cccs1`, the B-score entry is “inactive”.

For `CC(C)(C)NCc1cc(Br)ccc1OC1CCCC1`, the B-score was -6.86 (active).

`Cc1onc(C(=O)NN)c1C(=O)N1CCN(C(c2ccccc2)c2ccccc2)CC1`: the B-score entry was “inactive”.

On to `O=C(CNc1cccc(S(=O)(=O)N2CCCCC2)c1)Nc1ccccc1F`, for which the B-score entry was “inactive”.

On to `COc1ccc(C(=O)C2CCCN(Cc3cccn3-c3ccccn3)C2)c(C)c1` (stereo not drawn), for which the B-score is -12.5 (active).

As to `CC(=O)Oc1cccc(C(=O)Nc2ccccc2NC(=O)c2cccc(OC(C)=O)c2)c1`, the B-score result was “inactive”.

For the molecule `Cc1cc(=O)cc(C)n1-c1ccc(Cl)c(Cl)c1`, the B-score entry is “inactive”.

As to `Cn1c(=NC(=O)c2cnccn2)sc2ccccc21`, the B-score is -6.66 (active).

For `CN(N)c1nc(N2CCCC2)nc(N2CCCC2)n1`, the B-score result was “inactive”.

For the molecule `COc1ccc(NC(=O)C2CCN(S(=O)(=O)c3ccc4[nH]c(=O)oc4c3)CC2)c(OC)c1`, the B-score entry was “inactive”.

As to `O=C(NC1C2CC3CC(C2)CC1C3)c1ccc(N2CCNCC2)c([N+](=O)[O-])c1` (stereo not drawn), the B-score is -6.41 (active).

Regarding `O=C(CN1C(=O)S/C(=C\c2ccccc2Cl)C1=O)NC1C=CS(=O)(=O)C1` (stereo not drawn), the B-score entry is “inactive”.

As to `COc1ccc(S(=O)(=O)NNC(=O)Nc2ccc(C)cc2)c(OC)c1`, the B-score result is “inactive”.

On to `COCCCN1C(=O)C(=O)/C(=C(/O)c2ccc(S(=O)(=O)N3CCOCC3)cc2)C1c1ccc(F)cc1` (stereo not drawn), for which the B-score entry is “inactive”.

Turning to `CCCc1cc(=O)oc2c(C)c(OCC(=O)N3CCC(C(=O)O)CC3)ccc12`, the B-score entry was “inactive”.

For the molecule `CC(Nc1nc(N2CCCC2)nc2ccccc12)c1ccccc1` (stereo not drawn), the B-score was -6.87 (active).

In the case of `C=C(C)c1cccc(C(C)(C)NC(=O)N2CCN(c3ncccn3)CC2)c1`, the B-score entry was “inactive”.

Turning to `O=C(Nc1cccc2ccccc12)N1CCN(Cc2ccc3c(c2)OCO3)CC1`, the B-score entry is “inactive”.

In the case of `COc1ccc(/C=C/CN2CCCC(C(=O)c3cc(F)ccc3F)C2)cc1` (stereo not drawn), the B-score entry was “inactive”.

With `Cc1ccc(OCCOc2cccc(/C=N/NC(N)=O)c2)cc1`, the B-score entry is “inactive”.

Turning to `Cc1ccccc1N1CCN(S(=O)(=O)c2ccc3ccccc3c2)CC1`, the B-score result was “inactive”.

Turning to `COC(=O)c1cc(-c2cccs2)nc2ccccc12`, the B-score result is “inactive”.

Take `COc1ccc(NC(=S)N2N=CCC2c2ccccc2)cc1` (stereo not drawn): the B-score result was “inactive”.

Take `Cc1cccn2c(=O)c3cc(C#N)c(=NC(=O)c4cccnc4)n(CC4CCCO4)c3nc12` (stereo not drawn): the B-score result was “inactive”.

`CCCCc1nc(NCCN)c(C#N)c2c1CSC(C)(C)C2`: the B-score is -5.09 (active).

As for `O=C(COc1ccccc1)Nc1ccc(N2CCN(C(=O)c3cccs3)CC2)cc1`, the B-score result is “inactive”.

Regarding `CN(C)c1ccc(C2N(C)C(=O)c3ccccc3N2C)cc1` (stereo not drawn), the B-score was -7.38 (active).

Regarding `CCOC(=O)C1=C(CSc2nnnn2C)N(C)C(=O)NC1c1ccccc1` (stereo not drawn), the B-score result was “inactive”.

Take `Cn1c(=O)n(C)c2cc(S(=O)(=O)Nc3ccc(F)cc3)ccc21`: the B-score entry was “inactive”.

Consider `O=C(NCCc1ccccc1Cl)C1CCC(=O)N(CCCc2ccccc2)C1` (stereo not drawn), for which the B-score entry is “inactive”.

Regarding `Cc1ccc(C(O)P(=O)(OC(C)C)c2ccc(N(C)C)cc2)cc1` (stereo not drawn), the B-score entry was “inactive”.

With `C[C@H](NC(=O)OC(C)(C)C)c1nnc(SCC(=O)Nc2ccc(Br)cc2)o1`, the B-score was -6.61 (active).

Regarding `Cc1cccc(NC(=S)Nc2ccc(Br)cc2)c1`, the B-score entry was “inactive”.

In the case of `Cc1ccccc1NC(=O)Nc1ccccc1N1CCCCC1`, the B-score entry is “inactive”.

Turning to `O=C1C2N=NN(CC(=O)N3N=C(c4cccc5ccccc45)CC3c3ccccc3)C2C(=O)N1c1ccccc1` (stereo not drawn), the B-score entry is “inactive”.

Turning to `Cc1ccc(NC(=S)Nc2ccc(F)cc2)cc1`, the B-score result is “inactive”.

As for `Cc1c(C(=O)N(C)CCc2cnn(C)c2)oc2c(F)cccc12`, the B-score entry was “inactive”.

For the molecule `O=C(CN1CCOC1=O)N1CCCC(Nc2ccc(F)c(F)c2)C1` (stereo not drawn), the B-score entry is “inactive”.

For the molecule `CCN1CCN(c2ccc([N+](=O)[O-])cc2C(=O)c2ccc(Cl)cc2)CC1`, the B-score is -6.09 (active).

With `CCc1ccc(N(C(=O)c2csnn2)C(C(=O)NC2CCCCC2)c2cccnc2)cc1` (stereo not drawn), the B-score result is “inactive”.

As to `CC(NCc1ccccc1OC1CCCC1)c1ccccc1` (stereo not drawn), the B-score is -8.19 (active).

Regarding `CCc1ccc(C(=O)NNC(=O)C2CCN(c3ncnc4sc(C)c(C)c34)CC2)cc1`, the B-score result was “inactive”.

In the case of `CC1(C)Cc2c(sc3nc4n(c(=N)c23)CCCCC4)CO1`, the B-score entry is “inactive”.

Turning to `Cc1cc(Nc2ccc(C(=O)N3CCCCC3)cc2)c2cccc(C)c2n1`, the B-score entry is “inactive”.

As to `CCCC(=O)Nc1ccc(Cl)c(NC(=O)c2ccc(Br)o2)c1`, the B-score result is “inactive”.

With `CCOC(=O)N1CCN(C(=S)Nc2ccc(C)cc2C)CC1`, the B-score result is “inactive”.

Consider `CCOC(=O)c1sc2nc(CSCC(=O)OCc3ccc(C(=O)OC)o3)[nH]c(=O)c2c1C`, for which the B-score was -12.7 (active).

As for `O=S(=O)(Nc1nccs1)c1ccc2c(c1)OCCO2`, the B-score result was “inactive”.

Regarding `Cc1cc(Br)ccc1NC(=O)CN(C)C(=O)CN1C(=O)NC2(CCCC2)C1=O`, the B-score entry was “inactive”.

For `COc1ccccc1/C=C/CN1CCC(CO)(Cc2ccccc2)CC1`, the B-score entry is “inactive”.

`CCN(C(=O)Cc1c(C(=O)O)n(CC)c2ccccc12)c1ccccc1C`: the B-score entry is “inactive”.

Turning to `COc1cc(NC(=O)CCS(=O)(=O)c2ccc3c(c2)oc(=O)n3C)cc(OC)c1`, the B-score entry is “inactive”.

For the molecule `c1ccc(C2CNCc3c2ccc2ccccc32)cc1` (stereo not drawn), the B-score is -5 (active).

Regarding `CCCCNc1nc2ccccc2nc1NS(=O)(=O)c1cccs1`, the B-score result was “inactive”.

Consider `CN=C1C=C/C(=N/N=c2\ccn(O)cc2C)C=C1C`, for which the B-score result is “inactive”.

On to `CC(C)C(c1nnnn1CCc1ccccc1)N1CCN(C(=O)c2ccco2)CC1` (stereo not drawn), for which the B-score was -6.03 (active).

As for `C/C(=N\Nc1nc2ccccc2[nH]1)c1cccs1`, the B-score was -13.6 (active).

Consider `O=C(c1cccc(-n2cccc2)c1)N1CCN(S(=O)(=O)c2ccc(F)cc2)CC1`, for which the B-score is -5.32 (active).

For the molecule `Cc1ccc(S(=O)(=O)N(c2cccc(C)c2)C2CCS(=O)(=O)C2)cc1` (stereo not drawn), the B-score entry was “inactive”.

`Cc1cc(OCCCCOc2ccc(C#N)cc2)ccc1[N+](=O)[O-]`: the B-score result was “inactive”.

Take `O=C(c1cnc(Cl)c(Cl)c1)N1CCN(S(=O)(=O)c2ccc(F)cc2)CC1`: the B-score entry was “inactive”.

On to `Cc1ccc(S(=O)(=O)C2(S(=O)(=O)c3ccc(C)cc3)CCCC2)cc1`, for which the B-score result is “inactive”.

In the case of `O=[N+]([O-])c1ccccc1/C=C/CN1CCC(O)CC1`, the B-score entry is “inactive”.

Turning to `CCNC(=S)NNC(=O)C1CCN(Cc2ccccc2)CC1`, the B-score result is “inactive”.

`Cc1ccc(NC(=O)CN(C)Cc2ccc(F)cc2)c([N+](=O)[O-])c1`: the B-score result is “inactive”.

In the case of `Cc1ccc(C(=O)Oc2ccc(C(=S)N3CCOCC3)cc2)cc1`, the B-score entry was “inactive”.

Consider `Cc1cc(S(=O)(=O)NCC(C)C)ccc1OCC(=O)NC1CC1`, for which the B-score entry is “inactive”.

Turning to `Cc1cc(C)c2nc(-c3ccco3)cc(C(=O)O)c2c1`, the B-score entry is “inactive”.

As to `Cc1nc(NCCN)c(C#N)c2c1COC(C)(C)C2`, the B-score entry is “inactive”.

Take `Cc1ccccc1CS(=O)(=O)CC1(O)CCN(C(=O)c2cccc(C(F)(F)F)c2)CC1`: the B-score entry is “inactive”.

As to `O=S(=O)(c1ccc(Br)c2ccccc12)N1CCOCC1`, the B-score entry is “inactive”.

For `COc1ccc(C(=O)NC2CCN(C(=O)Nc3ccc(F)cc3)CC2)cc1`, the B-score result was “inactive”.

For the molecule `COc1ccc(NC(=O)CSc2nnc(-c3ccccc3F)n2C2CC2)cc1S(N)(=O)=O`, the B-score result was “inactive”.

Turning to `Cc1nnc(SCC(=O)N2CCN(c3ccccc3)CC2)n1-c1ccccc1`, the B-score entry was “inactive”.

On to `CC1(C)O[C@H]2CC(=O)OCC23[C@H]2CC[C@@]4(C)[C@H](c5ccoc5)OC(=O)[C@H]5O[C@]54[C@]2(C)C(=O)C[C@@H]13` (stereo partly drawn), for which the B-score result was “inactive”.

Consider `CCC(C)(C)NC(=O)CN(C(=O)CCC(=O)Nc1nccs1)c1ccc2c(c1)OCO2`, for which the B-score was -5.2 (active).

Take `O=C(C[n+]1ccc2c(c1)nnn2-c1ccccc1)c1ccc(Cl)cc1`: the B-score was -5.81 (active).

As to `Cc1ccc(-c2nc(COC(=O)c3c(C)noc3C)cs2)cc1`, the B-score entry is “inactive”.

For the molecule `O=S(=O)(c1ccc(F)cc1)N1CCN=C1SCc1cccc(F)c1`, the B-score result was “inactive”.

As to `CC(C)c1ccc(OCC(O)Cn2cnc3ccccc32)cc1` (stereo not drawn), the B-score is -9.55 (active).

Regarding `Cn1c(=NC(=O)c2ccco2)sc2cccc(F)c21`, the B-score entry is “inactive”.

As for `CCCCCCCCn1c2c(c(=N)c3c1CCC3)CCCC2`, the B-score was -6.1 (active).

Turning to `Cc1ccc(C(=O)Nc2sc(Cc3ccc4c(c3)OCO4)c(C)c2C(N)=O)cc1`, the B-score entry was “inactive”.

`COc1cc(C2C(C(=O)c3cccs3)=C(O)C(=O)N2CCN2CCOCC2)ccc1OCCC(C)C` (stereo not drawn): the B-score result is “inactive”.

Regarding `O=C(COc1ccccc1)Nc1ccc(F)cc1`, the B-score entry was “inactive”.

Values taken from PubChem BioAssay AID2553 (Johns Hopkins Ion Channel Center, 2010).
